KLK7 zymogen act – activates the human kallikrein-7 zymogen. 370,000 tested, 0.9% active. P49862. activation, % at 7 µM. purified proKLK7, EDANS-DABCYL substrate fluorescence; 100% is mature enzyme control, 0% vehicle;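 active means activation above the mean of all tested compounds plus 3 SD, computed per campaign excluding outliers beyond control limits, cut at about 13% in these data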
Target sequence (P49862 whole entry, looked up): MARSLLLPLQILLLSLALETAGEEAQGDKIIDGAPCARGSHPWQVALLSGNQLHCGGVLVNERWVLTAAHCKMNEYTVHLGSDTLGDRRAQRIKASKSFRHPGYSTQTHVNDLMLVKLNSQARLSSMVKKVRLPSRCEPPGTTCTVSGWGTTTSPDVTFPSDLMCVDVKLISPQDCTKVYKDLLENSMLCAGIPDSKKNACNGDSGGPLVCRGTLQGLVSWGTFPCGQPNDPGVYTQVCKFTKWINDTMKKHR
PLC-beta3 inh – PLC-beta3 (human) inhibition, primary screen | Q01970 | Purified PLC-beta3, fluorogenic substrate, fluorescence | inhibition, % at 12.2 µM | 370,000 tested, 0.18% active | AID 720704; in the data active means inhibition above about 11%;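 further: 0% = median of compound wells on plate and 100% = full blocker control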
ADAM10 inh – ADAM10 inhibition, QFRET primary screen | O14672 | recombinant ADAM10, EDANS/DABCYL FRET peptide cleavage, 3 h | inhibition, % at 7 µM | 370,000 tested, 0.62% active | AID 720582;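 active means inhibition above a per-campaign cutoff equal to the mean of compounds falling between control-based bounds plus 3 SD, cut at about 20% in these data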;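 further: 0% = DMSO wells while the 100% control is not disclosed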
PLCg1 inh – PLC-gamma1 (human) inhibition, primary screen; 370,000 tested, 0.84% active; purified PLC-gamma1, fluorogenic substrate, fluorescence; P19174; inhibition, % at 12.2 µM; in the data active means inhibition above about 9.5%
ADAM17 inh – inhibits human ADAM17; P78536; recombinant ADAM17, EDANS/DABCYL FRET peptide cleavage; inhibition, % at 6.95 µM; 370,000 tested, 0.83% active;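 active means inhibition above the mean of compounds lying between control limits plus 3 SD, set per campaign, cut at about 8.5% in these data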;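 further: 0% = DMSO-only wells as the low control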
proKLK7 act conf – confirmation of human kallikrein-7 zymogen activators. shares compounds with KLK7 zymogen act. purified proKLK7, EDANS-DABCYL substrate fluorescence; scaled: vehicle 0, mature enzyme 100. activation, % at 7 µM. 3,200 tested, 68% active;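 active means activation, as change over the incubation, above the mean of all tested compounds plus 3 SD, cut at about 13% in these data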
EDANS-DABCYL int – optically interferes with EDANS-DABCYL signal, flagging KLK7 hits. shares compounds with KLK7 zymogen act. EDANS-DABCYL substrate fluorescence interference, no enzyme, 4 h; solvent 0%, active enzyme control 100%. activation, % at 7 µM. 3,200 tested, 80% active;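 active means activation above the all-compound mean plus 3 SD, ignoring values outside control-based bounds, cut at about 4.8% in these data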;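 further: value is the 4 h activation minus the activation read at time zero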
EDANS interf – counter-screen for kallikrein-7 activators: EDANS-DABCYL interference, dose response; shares compounds with KLK7 zymogen act; EDANS-DABCYL peptide fluorescence interference, no enzyme; EC50, µM; 250 tested, 20% active; AID 720493;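 active means compounds that raise the fluorescence signal in this interference counterscreen, with EC50 at or below 10 µM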;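 further: intact quenched peptide substrate alone read at 355 nm excitation and 520 nm emission; signal is fluorescence gain from T0 to T4 after four hours at room temperature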
Active calls of the source: *; i = inactive; / = no result given. The list is not random: actives were taken first. Their share in the collection is about 2.9%.

SMILES	KLK7 zymogen act	PLC-beta3 inh	ADAM10 inh	PLCg1 inh	ADAM17 inh	proKLK7 act conf	EDANS-DABCYL int	others
CN(C)C(=O)c1ccccc1Sc1ccc(Cl)cc1Cl	0.1	1.2	-8.7	-2.8	-3.3	/	/
COc1c(S(=O)(=O)n2nc(C)cc2C)ccc(Cl)c1Cl	-0.7	-1.3	2.8	-0.4	0.4	/	/
CCC(C)NC(=O)c1cc2c(=O)[nH]c3ccc(C)cc3c2s1 (stereo not given)	34.7*	-96.2	-390.2	-64.6	-165.3	-16.1	-16.7
S=C(Nc1cccc(Cl)c1)OCCN1CCCC12CCC(c1ccccc1)CC2 (stereo not given)	/	0.4	2.7	-1.7	-0.4	/	/
Cc1ccc(C(=O)CSc2nnc(-c3ccccc3)n2-c2ccccc2)o1	0.2	3.7	0.7	-1.9	-3.6	/	/
CCC(C)(C)C1CCc2[nH]nc(C(=O)O)c2C1 (stereo not given)	0.3	1.6	-9.5	1.6	2.5	/	/
COc1ccc(OC)c(/C=C/C(=O)N(C)CC(=O)Nc2cc(C)ccc2C)c1	21.1*	i	i	i	-252.5	0.7	8.4*
COc1ccc(/C=C/C(=O)Nc2ccc(-n3nncc3-c3ccc(OC)c(OC)c3)cc2)cc1OC	28.0*	-120.4	-90.5	-101.7	-15.8	-8.9	-20.1
COC(=O)[C@]12C[C@H](CC(=O)N3CCOCC3)C(=O)N(Cc3cccc4ccccc34)C1=C[C@H](C1CCCC1)O[C@@H]2C	1.0	4.8	9.6	1.4	2.1	/	/
COC(=O)C1CN(Cc2ccc(Cl)cc2)CCS(=O)(=O)N1Cc1cn(Cc2ccccc2)nn1 (stereo not given)	0.6	-0.5	-7.4	0.7	-2.9	/	/
O=C(O)c1cccc2c1C(=O)c1ccccc1-2	0.4	-7.1	1.9	-1.5	-0.9	/	/
CCCCCN1CCCCC(NC(=O)c2ccc(C)cc2)C1=O (stereo not given)	0.4	1.4	-4.3	1.6	-6.8	/	/
CC/C(C)=N/N1C(=O)c2ccccc2NC1(C)CC (stereo not given)	19.0*	-210.5	i	-193.7	-171.6	44.6*	38.7*
CCOc1c(Cl)cc(CNCC(C)C)cc1OC	0.4	0.8	4.2	-2.2	-4.9	/	/
CCN(CC)c1ccc2c(C)c(CO)c(=O)oc2c1	50.3*	i	i	i	-426.1	50.6*	36.0*	EDANS interf=>69.5
COCC(C)OC(=O)c1c(N)n(CC(C)C)c2nc3ccccc3nc12 (stereo not given)	59.0*	i	i	i	i	-32.8	-30.0
COc1ccc(-c2cc(C(F)F)n3ncc(C(=O)n4ccnc4C)c3n2)cc1	13.1*	i	-414.3	-457.1	-148.0	169.2*	167.1*
CC(=O)NC(Cc1ccc2c(c1)OCO2)C(=O)N1CCCC1 (stereo not given)	-0.6	0.8	-15.6	2.2	-5.0	/	/
Cc1ccc(C(=O)N2CCC[C@@H]2C(=O)N2CCC[C@H]2C(=O)NCc2ccccc2)cc1	-0.1	2.7	2.1	1.8	-1.4	/	/
COP(=O)(CC(=O)O)C(CC(C)C)NC(=O)OCc1ccccc1 (stereo not given)	-0.3	-1.0	0.6	-1.0	-0.7	/	/
COc1ccc(-c2cc3ccc(OCC(=O)NCC4CCC(C(=O)O)CC4)cc3oc2=O)cc1 (stereo not given)	63.5*	i	i	i	i	53.9*	73.7*
Cc1c(O)cnc2nn(-c3ccccc3)c(=N)n12	40.4*	i	i	i	i	16.8*	17.4*
CCOC(=O)NN1C(=O)c2ccccc2NC1c1ccccc1 (stereo not given)	19.8*	i	i	i	-384.4	21.1*	23.8*
